For 26 compounds, inhibition results are on record in PubChem BioAssay AID2153 (The Scripps Research Institute Molecular Screening Center, 2009).

The whole screen tested about 2,400 compounds, of which about 2,000 (83%) were called active. The set was probably picked from earlier hits. Not all results are given here. Unmarked numbers belong to inactive results.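 The calls were made as follows: active = inhibition above the solvent-only control well mean plus 3 SD, limit set per screening run (cut at about 23% in these data); inactive = the rest.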

Chain of Guanyl-specific ribonuclease T1 (Aspergillus oryzae (strain ATCC 42149 / RIB 40)) (P00651 whole entry, looked up): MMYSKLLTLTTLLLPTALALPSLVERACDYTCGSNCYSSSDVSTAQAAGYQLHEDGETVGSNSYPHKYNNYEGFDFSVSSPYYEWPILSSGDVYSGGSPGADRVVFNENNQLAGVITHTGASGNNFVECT

This assay concerns the target Guanyl-specific ribonuclease T1 (Aspergillus oryzae (strain ATCC 42149 / RIB 40)) (UniProt P00651). Nature of the assay: blockers of Aspergillus RNase T1 cleavage – biochemical, fluorescence polarization, counter-screen for TPT1 inhibitor project (AID 2153).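 Also: plate controls were DMSO wells with enzyme for no effect and wells without RNase T1 for full effect; inhibitors block cleavage so intact labeled substrate keeps polarization high.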 The settings on record: 1536-well, at 5 µM, hits give high values. On the technique in general: Polarisation of emitted light reports the rotation of a fluorescent probe.
`CCOC(=O)/C(C#N)=C/c1ccc(N2CCCCC2)cc1`: the inhibition was 129% (active). Next, `N#C/C(=C/c1ccc(N2CCCCC2)o1)C(=O)NCCc1c[nH]c2ccccc12`: 170% (active); `CCOc1nnc(C)c2c(C)n(-c3cccc(Cl)c3)nc12`: 88.4% (active). Regarding `Cc1cccc(NC(=O)c2ccc(COc3ccccc3[N+](=O)[O-])o2)n1`, the inhibition was 8.35%. Next, `O=C(NNc1c2ccccc2nc2ccccc12)c1cc2ccccc2cc1O`: 46.8% (active). Next, `CCN1/C(=C\c2ccc3ccccc3[n+]2CC)Sc2cc(C)ccc21`: 88.3% (active); `CC1CCN(C(=O)c2ccc3c(c2)NC(=O)CN3)CC1`: 52.2% (active); `Cc1ccc(Nc2nc(Cl)c(C=O)s2)cc1`: 77.2% (active). `COc1ccc(N=C(C)c2sc3ccccc3c2O)cc1`: the inhibition is 82.8% (active). In the case of `CS(=O)(=O)c1ccc2c(c1)SC1=NC(=O)/C(=C/c3ccco3)C(=N)N12` it was 60.6% (active). Next, `Cc1ccc2cc(/C=N/Nc3ccc(C(=O)O)cc3)c(Cl)nc2c1`: 46.9% (active). `Cc1c(-c2ccccc2)cn2c1-c1ccc(C)n1CC2`: the inhibition is 47.3% (active).

Take `Nc1c(C(=O)c2cccs2)sc2nsc(SCCN3CCCCC3)c12`: the inhibition is 73.8% (active). Consider `CN1C(=O)/C(=C/C=C2\SCCN2C)OC1=S`, for which the inhibition was 165% (active).

`Cc1ccc(S(=O)(=O)N(C)c2nc3ccccc3n3c(C(C)C)nnc23)cc1`: the inhibition is 3.03%. Turning to `CN(c1ccccc1)c1ccc(/C=c2\s/c(=C(/C#N)C(=O)C(C)(C)C)n(Cc3ccco3)c2=O)cc1`, the inhibition was 125% (active). As for `CCC(c1nnnn1Cc1ccco1)N(Cc1cc2cc(OC)ccc2[nH]c1=O)C1CCCCC1` (stereo unspecified), the inhibition was 17.9%. In the case of `CCC(=C/c1sc2ccc3ccccc3c2[n+]1C)/C=C1\Sc2ccc3ccccc3c2N1C`, the inhibition was 104% (active). With `O=C1Nc2cc(C(=O)N3CCN(c4ccc(F)cc4)CC3)ccc2NC1CSCc1cccc(F)c1` (stereo unspecified), the inhibition was 116% (active).

On to `Cc1ccc(N=C2NC(=O)/C(=C/C=C/c3ccco3)S2)cc1C`, for which the inhibition is 30.5% (active).

For the compound `CSC1=N/C(=C\C=C\c2cccs2)C(=O)S1`, the inhibition was 64.5% (active). Next, `Cc1cc(O)c(C(=O)/C=C/c2c(F)c(F)c(F)c(F)c2F)c(=O)o1`: 81.2% (active); `CCOC(=O)c1c(NC(=S)Nc2ccccc2)sc2c1CCN(C)C2`: 54% (active). Next, `Cc1ccc(CSCC2Nc3ccc(C(=O)N4CCN(c5ccc(F)cc5)CC4)cc3NC2=O)cc1` (stereo unspecified): 22.8% (active). Regarding `O=C1NC(=O)C2C1C(c1ccc([N+](=O)[O-])cc1)=NN2Cc1ccccc1` (stereo unspecified), the inhibition is 48% (active). In the case of `O=C(/C=C/c1ccc(N2CCOCC2)cc1)c1ccccc1` it was 91.3% (active).

As usually defined, the inhibition is the drop in the measured response relative to a control, in per cent.
